Experimental data from PubChem BioAssay (NCI).
This is part of a sample that, as a whole, favours compounds with a hit. Of some 83,000 tested, about 20% had one in any assay.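 Method: cells in 96-well plates; compound added at one concentration; 48 h incubation; percent growth measured; values under 10 scored active.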 Active and inactive are the calls of the source.

Legend:
Assay in all cases: NCI-60 one-dose screen, 48 h (100 = growth as untreated, 0 = no growth, -100 = all killed)
Settings in all cases: 10 µM unless noted
NCI-H23 lung = test system: NCI-H23 lung
NCI-H226 lung = test system: NCI-H226 lung
NCI-H322M lung = test system: NCI-H322M lung
HOP-62 NSCLC = test system: HOP-62 NSCLC
NCI-H460 lung = test system: NCI-H460 lung
HOP-92 NSCLC = test system: HOP-92 NSCLC
NCI-H522 lung = test system: NCI-H522 lung
A549/ATCC NSCLC = test system: A549/ATCC NSCLC
786-0 renal = test system: 786-0 renal
COLO 205 colon = test system: COLO 205 colon

Measured: growth

O=C1Nc2ccc(F)cc2/C1=N/c1nnc(Sc2ccccc2)s1
inactive: NCI-H23 lung 87.4% | NCI-H226 lung 90.7% | NCI-H322M lung 103% | HOP-62 NSCLC 94.7% | NCI-H460 lung 95.6% | HOP-92 NSCLC 96.9% | NCI-H522 lung 77.2% | A549/ATCC NSCLC 96.8% | 786-0 renal 105% | COLO 205 colon 119%

COc1cc2cc(Oc3ccc(NC(=O)Nc4ccccc4)cc3)c(C)nc2cc1OCCN1CCCCC1
inactive: NCI-H23 lung 96.5% | NCI-H226 lung 99.8% | NCI-H322M lung 114% | HOP-62 NSCLC 94.9% | NCI-H460 lung 33% | HOP-92 NSCLC 55.7% | NCI-H522 lung 106% | A549/ATCC NSCLC 78.6% | 786-0 renal 68.3% | COLO 205 colon 69.3%

N#Cc1c(NC(=O)c2cccs2)[n+]([O-])c2ccc(Cl)cc2[n+]1[O-]
inactive: NCI-H23 lung 103% | NCI-H226 lung 92.1% | NCI-H322M lung 108% | HOP-62 NSCLC 95.7% | NCI-H460 lung 113% | HOP-92 NSCLC 94.8% | NCI-H522 lung 93.7% | A549/ATCC NSCLC 122% | 786-0 renal 107% | COLO 205 colon 113%

CCN1C(=O)N(CC)C2C1NN=c1s/c(=C\c3ccccc3Br)c(=O)n12 (stereo not given)
active: NCI-H460 lung 3.66% | NCI-H522 lung 0.628% | COLO 205 colon 3.13%
inactive: NCI-H23 lung 27.1% | NCI-H226 lung 56.7% | NCI-H322M lung 37.5% | HOP-62 NSCLC 40% | HOP-92 NSCLC 19.5% | A549/ATCC NSCLC 12.3% | 786-0 renal 17.4%

CC(/C=C1\SC(=S)N(CC(=O)NC(Cc2c[nH]c3ccccc23)C(=O)O)C1=O)=C\c1ccccc1 (stereo not given)
inactive: NCI-H23 lung 99.9% | NCI-H226 lung 102% | NCI-H322M lung 102% | HOP-62 NSCLC 96.3% | NCI-H460 lung 103% | HOP-92 NSCLC 106% | NCI-H522 lung 93.3% | A549/ATCC NSCLC 103% | 786-0 renal 102% | COLO 205 colon 116%

COc1cccc(/C=C/C(=O)c2cc3c(N)c(C(=O)Nc4ccccc4C)sc3nc2C)c1
inactive: NCI-H23 lung 70.4% | NCI-H226 lung 69.2% | NCI-H322M lung 80.5% | HOP-62 NSCLC 67.7% | NCI-H460 lung 32.2% | HOP-92 NSCLC 74.1% | A549/ATCC NSCLC 62.9% | COLO 205 colon 92.2%
active: NCI-H522 lung -7.9% | 786-0 renal 9.79%

O=C1C(Cl)=C(NCCN2CCOCC2)C(=O)c2ncccc21
active: NCI-H23 lung -41.8% | NCI-H226 lung -37.8% | NCI-H322M lung 1.09% | HOP-62 NSCLC -63% | NCI-H460 lung 0.786% | NCI-H522 lung -74% | A549/ATCC NSCLC -54.3% | COLO 205 colon -75.2%
inactive: HOP-92 NSCLC 72.6% | 786-0 renal 18.1%

CCN=C1C=CC(=C(c2ccc(N(C)C)cc2)c2ccc(N(C)C)cc2)c2ccccc21
active: NCI-H23 lung -5.87% | NCI-H226 lung -7.49% | NCI-H322M lung -30.1% | HOP-62 NSCLC -55.5% | NCI-H460 lung -36.8% | HOP-92 NSCLC -21.5% | NCI-H522 lung -36.8% | A549/ATCC NSCLC 1.14% | 786-0 renal -11% | COLO 205 colon -79%

Nc1ncnc2c1c(-c1ccc(Oc3ccccc3)cc1)nn2CC1SSCC1O (stereo not given)
inactive: NCI-H23 lung 49% | NCI-H226 lung 23.4% | NCI-H322M lung 34.8% | HOP-62 NSCLC 56.9% | NCI-H460 lung 28% | NCI-H522 lung 37.8% | A549/ATCC NSCLC 42.3% | 786-0 renal 63.8% | COLO 205 colon 35.2%
active: HOP-92 NSCLC 6.06%

COc1cc(-c2nc(NC(C)=O)sc2-c2ccnc(NCCNS(=O)(=O)c3ccccc3)n2)ccc1Cl
active: NCI-H522 lung 9.14% | COLO 205 colon 2.47%
inactive: NCI-H23 lung 63.4% | NCI-H226 lung 57.1% | NCI-H322M lung 79.1% | HOP-62 NSCLC 34.2% | NCI-H460 lung 11.8% | HOP-92 NSCLC 25.3% | A549/ATCC NSCLC 25.6% | 786-0 renal 34.7%

CC1COCC(C)N1C1=C(Cl)C(=O)c2ccccc2C1=O (stereo not given)
inactive: NCI-H23 lung 63% | NCI-H226 lung 97.3% | NCI-H322M lung 94% | HOP-62 NSCLC 99.2% | NCI-H460 lung 104% | HOP-92 NSCLC 53.4% | NCI-H522 lung 36.3% | A549/ATCC NSCLC 97.1% | 786-0 renal 102% | COLO 205 colon 104%

O=C(CN1C(=O)/C(=C/c2ccco2)SC1=S)NCCc1c[nH]c2ccc(F)cc12
inactive: NCI-H23 lung 94.7% | NCI-H226 lung 92.4% | NCI-H322M lung 102% | HOP-62 NSCLC 117% | NCI-H460 lung 103% | HOP-92 NSCLC 102% | NCI-H522 lung 82.5% | A549/ATCC NSCLC 102% | 786-0 renal 104% | COLO 205 colon 115%

O=c1[nH]c(-c2ccc(Cl)cc2)cn1-c1ccc(-n2cc(-c3ccc(Cl)cc3)[nH]c2=O)cc1
inactive: NCI-H23 lung 95.9% | NCI-H226 lung 91.1% | NCI-H322M lung 115% | HOP-62 NSCLC 99.8% | NCI-H460 lung 115% | HOP-92 NSCLC 99.1% | NCI-H522 lung 112% | A549/ATCC NSCLC 93.4% | 786-0 renal 96.4% | COLO 205 colon 111%

COc1cc(Nc2c3ccc(Cl)cc3nc3ccc(OC)cc23)c2ncccc2c1
active: HOP-92 NSCLC -0.879%
inactive: NCI-H23 lung 50% | NCI-H226 lung 62.1% | NCI-H322M lung 47.9% | HOP-62 NSCLC 50.1% | NCI-H460 lung 21% | NCI-H522 lung 49.7% | A549/ATCC NSCLC 34.3% | 786-0 renal 60.4% | COLO 205 colon 59.6%

Clc1nccc2c(-c3csc(-c4c[nH]c5ccccc45)n3)c[nH]c12
inactive: NCI-H23 lung 68.8% | NCI-H226 lung 39.5% | NCI-H322M lung 80.8% | HOP-62 NSCLC 101% | NCI-H460 lung 11.9% | HOP-92 NSCLC 24.3% | NCI-H522 lung 18.5% | A549/ATCC NSCLC 29.1% | 786-0 renal 27.7% | COLO 205 colon 33.3%

COc1ccc(NC(=O)c2sc3nc(C)c(C(O)c4ccccc4)cc3c2N)cc1 (stereo not given)
inactive: NCI-H23 lung 28.7% | NCI-H226 lung 57.9% | NCI-H322M lung 56.8% | HOP-62 NSCLC 28.2% | NCI-H460 lung 10.1% | HOP-92 NSCLC 78.9% | NCI-H522 lung 10.2% | A549/ATCC NSCLC 24.9% | 786-0 renal 40.7%
active: COLO 205 colon -5.84%

CN1CCN(c2ccc(NC(=O)c3cncnc3Nc3ccc4c(ccn4Cc4cccc(F)c4)c3)cc2)CC1
active: HOP-62 NSCLC 8.44% | 786-0 renal -38.4% | COLO 205 colon -34%
inactive: NCI-H23 lung 72.6% | NCI-H226 lung 85.5% | NCI-H322M lung 92.9% | NCI-H460 lung 30.7% | HOP-92 NSCLC 59.9% | NCI-H522 lung 75.6% | A549/ATCC NSCLC 43.2%

Cn1cccc1/C=C1\C(=O)Nc2ccccc21
inactive: NCI-H23 lung 66.9% | NCI-H226 lung 104% | NCI-H322M lung 87.9% | HOP-62 NSCLC 86.8% | NCI-H460 lung 89.1% | HOP-92 NSCLC 97.2% | NCI-H522 lung 101% | A549/ATCC NSCLC 101% | 786-0 renal 96.6% | COLO 205 colon 121%

COC(=O)C1=C(C)NC(C)=C(C(=O)OCC(C)C)C1c1ccccc1[N+](=O)[O-] (stereo not given)
inactive: NCI-H23 lung 58.4% | NCI-H226 lung 93.1% | NCI-H322M lung 65.4% | HOP-62 NSCLC 79.1% | NCI-H460 lung 49.5% | HOP-92 NSCLC 47.3% | NCI-H522 lung 25.4% | A549/ATCC NSCLC 65.4% | 786-0 renal 59% | COLO 205 colon 91.1%

COc1ncc2cc1NS(=O)(=O)c1cccc(c1)C(=O)NCC1=CC=C(S1)c1ncnc3c1SC2=C3C
active: NCI-H226 lung -30.4% | NCI-H322M lung -65.4% | HOP-62 NSCLC 4.4% | NCI-H460 lung 2.61% | HOP-92 NSCLC -17.5% | NCI-H522 lung 4.2% | A549/ATCC NSCLC 1.4% | 786-0 renal -23.8% | COLO 205 colon -35.5%
inactive: NCI-H23 lung 10.6%

N#Cc1c(Nc2ccc(F)cc2)n[nH]c1-c1cccs1
inactive: NCI-H23 lung 85.2% | NCI-H226 lung 88.9% | NCI-H322M lung 102% | HOP-62 NSCLC 110% | NCI-H460 lung 107% | HOP-92 NSCLC 87.5% | NCI-H522 lung 97.1% | A549/ATCC NSCLC 115% | 786-0 renal 98.3% | COLO 205 colon 128%

CCCCCCCCCCCCCCCCOC(=O)c1c(C)[nH]c(/C=C2\N=C(c3ccc[nH]3)C=C2OC)c1C
inactive: NCI-H23 lung 48.8% | NCI-H322M lung 82.7% | HOP-62 NSCLC 54.2% | NCI-H460 lung 13.3% | NCI-H522 lung 27.1% | A549/ATCC NSCLC 11% | 786-0 renal 11.3% | COLO 205 colon 33.6%
active: NCI-H226 lung 6.67% | HOP-92 NSCLC -12.6%
